Compounds without any hit were thinned out: in the full panel of roughly 79,000, 15% have a hit. Unmarked numbers belong to inactive results. Active and inactive are the calls of the source. No stated cut-off is given here; in the data, active means growth inhibition above about 70%; inactive means the rest. Where a SMILES comes first, the peptide text is derived from it. [ ]: non-standard residue; d: D form. The star is where a group is joined. ξ: configuration not given here. ξF = NC(Cc1ccccc1)C(=O)O; Cbz = O=C(OCc1ccccc1)*

Here are results for 37 compounds from PubChem BioAssay (NCI).

Test [1] is described as follows: NCI Yeast Anticancer Drug Screen. Data for the rad50 strain (AID 155).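 Further: 0% = growth of vehicle-only cultures of the same strain.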 Conditions: S. cerevisiae rad50 strain growth inhibition; at 50.0 µM; active compounds read high. The gist of the method: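 Inhibition values express reduced yeast growth in compound-treated cultures relative to vehicle-treated controls.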
A short description of test [2]: NCI Yeast Anticancer Drug Screen. Data for the mec2-1 strain (AID 157). As to conditions: S. cerevisiae mec2-1 strain, at 50.0 µM, active compounds read high. The gist of the method:
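Test agents were screened against the mec2-1 yeast strain, with defined DNA repair or cell cycle alteration. Growth was scored as inhibition against vehicle-only controls.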

The nature of test [3]: NCI Yeast Anticancer Drug Screen. Data for the sgs1 mgt1 strain (AID 161).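 Further: 0% = growth of cultures given vehicle only.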 Conditions: S. cerevisiae sgs1 mgt1 strain, at 50.0 µM, active compounds read high. In outline: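 Read-out: growth inhibition vs vehicle controls. Cells: mutant yeast strain deficient in DNA damage repair.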
Test [4] in a line: NCI Yeast Anticancer Drug Screen. Data for the cln2 rad14 strain (AID 165).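 Further: 0% = growth equal to vehicle treated cultures.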 As to conditions: S. cerevisiae cln2 rad14 strain, at 50.0 µM, active compounds read high. In outline: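 Growth of compound-exposed yeast (cln2 rad14 genotype) measured and expressed as inhibition relative to vehicle.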
The nature of test [5]: NCI Yeast Anticancer Drug Screen. Data for the bub3 strain (AID 167). Conditions: S. cerevisiae bub3 mutant strain, at 50.0 µM, active compounds read high. In outline: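 Steps: expose the mutant yeast strain to compound; grow alongside vehicle-treated cultures; measure growth; express inhibition against the vehicle cultures.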
A short description of test [6]: NCI Yeast Anticancer Drug Screen. Data for the mlh1 rad18 strain (AID 175). As to conditions: S. cerevisiae mlh1 rad18 strain growth inhibition; at 50.0 µM; active compounds read high. In outline: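 In this whole-cell yeast screen, a strain with altered DNA damage repair is challenged with compound, and its growth is measured against matched vehicle-treated controls.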

As to `CCOC(=O)C(=CNC(=S)Nc1ccc(OCC)cc1)C(=O)OCC`, the growth inhibition in test [1] was -9.75%; in test [2], -24.5%; in test [3] it was -7.85%; in test [4], -16.3%; in test [5] it was 11.5%; in test [6], 6.05%.
Consider `O=C(On1nnc2ccccc2c1=O)c1ccccc1`, for which the growth inhibition is 29.7% in test [1]; 20.4% in test [2]; 22.8% in test [3]; -7.25% in test [4]; -3.25% in test [5]; 12.8% in test [6].
Take `CCN(S(C)(=O)=O)S(C)(=O)=O`: the growth inhibition in test [1] is -7.5%; in test [2] it was -2.5%; in test [3], -4.65%; in test [4], -37%; in test [5], 9.55%; in test [6] it was -15.8%.
Take `CC1C(=O)C(O)CC2C1(C)CCC1C2(C)CCC2(C)C3CC(C)(C)CCC3(C)CCC12C` (configuration not stated): the growth inhibition in test [1] was -7.2%; in test [2], -2.6%; in test [3], -6.45%; in test [4] it was 1.2%; in test [5], 5.45%; in test [6], -4.7%.
As for `CCNC1C2(CCCCC2)NC(=O)C12CCCCC2` (configuration not stated), the growth inhibition in test [1] was -43.4%; in test [2], -10.9%; in test [3], -1.1%; in test [4] it was 12.1%; in test [5], -7.05%; in test [6], 2.65%.
Consider `Nc1nnc2nc(CC(=O)c3ccccn3)/c(=C/C(=O)c3ccccn3)n12`, for which the growth inhibition in test [1] is -7.3%; in test [2], -13.7%; in test [3], -2.8%; in test [4], -43.3%; in test [5], -26.9%; in test [6] it was -23.1%.
Turning to `O=[N+]([O-])c1ccc(N=Cc2ccccc2)cc1`, the growth inhibition in test [1] is 1.95%; in test [2], -30.6%; in test [3] it was 12.9%; in test [4] it was 3.75%; in test [5], 16.5%; in test [6], 5.8%.
In the case of `COc1ccc([N+](=O)[O-])c2ccc(=O)oc12`, the growth inhibition is -9.9% in test [1]; 5.2% in test [2]; -4.1% in test [3]; -0.35% in test [4]; 4.75% in test [5]; 9.9% in test [6].
On to `COc1ccc(/C=N/N2CN(C(C)C(=O)O)B(N(CCO)CCO)N=C2N)cc1OC` (configuration not stated), for which the growth inhibition is 15.2% in test [1]; 5.3% in test [2]; 7.55% in test [3]; 20.9% in test [4]; 7.65% in test [5]; 20.9% in test [6].
As to `CCOC(=O)C1=C(O)CSC1=Nc1ccccc1`, the growth inhibition in test [1] is -16.3%; in test [2], 5.6%; in test [3], -12.8%; in test [4], -9.3%; in test [5], -1.7%; in test [6], 22.9%.
In the case of `Cc1cc(C)c(-c2c(C)cc(C)c([N+](=O)[O-])c2C)c(C)c1N`, the growth inhibition in test [1] was 98.1% (active); in test [2], 98.8% (active); in test [3], 98.4% (active); in test [4] it was 96.5% (active); in test [5] it was 97.2% (active); in test [6], 97.8% (active).
Consider `CS(=O)(=O)Nc1ccc(NS(C)(=O)=O)cc1`, for which the growth inhibition is 1.6% in test [1]; 17.5% in test [2]; 4.45% in test [3]; 1.75% in test [4]; 2.9% in test [5]; -13.2% in test [6].
For `CC(=O)CCCCc1ccccc1`, the growth inhibition in test [1] was -1.45%; in test [2], -8.45%; in test [3], -9.3%; in test [4], -71.6%; in test [5], -9.2%; in test [6], -1%.
As for `CN1C(c2ccccc2)=C(C#N)C(=O)CC(c2ccccc2)N1C` (configuration not stated), the growth inhibition is 26.1% in test [1]; 11.6% in test [2]; 30.2% in test [3]; 14.8% in test [4]; 11.4% in test [5]; 21.2% in test [6].
In the case of `CCOc1ccc(/C=N/NC(=O)CCCCCCCCC(=O)N/N=C/c2ccc(OCC)c(OC)c2)cc1OC`, the growth inhibition in test [1] is -25.6%; in test [2], -5.1%; in test [3] it was -27.1%; in test [4] it was -27.6%; in test [5], -1.45%; in test [6], -8.35%.
On to `c1coc(CNc2ncnc3nccnc23)c1`, for which the growth inhibition in test [1] was -16.9%; in test [2] it was -4.35%; in test [3] it was -15.6%; in test [4] it was -20.2%; in test [5], -32.5%; in test [6], -4.45%.
On to `CC1C=CCC2C(=O)OC(=O)C12` (configuration not stated), for which the growth inhibition in test [1] was 10.3%; in test [2], -1.65%; in test [3], -4.65%; in test [4], -3.8%; in test [5] it was -0.75%; in test [6], 15.6%.
For the compound `CC1=NN(C(=O)Cc2ccccc2)C(=O)/C1=C\c1ccco1`, the growth inhibition was -37.9% in test [1]; -37.4% in test [2]; -47.9% in test [3]; -13.8% in test [4]; -25.9% in test [5]; -55.9% in test [6].
Take `CNc1ccc(Oc2ccccc2)cc1[N+](=O)[O-]`: the growth inhibition in test [1] was -2.2%; in test [2] it was 6.4%; in test [3], -11.3%; in test [4], -34.6%; in test [5], -9.9%; in test [6], -11%.
Take `Cn1c(CBr)nc2c1C(=O)c1nc[nH]c(=O)c1C2=O`: the growth inhibition in test [1] was 32%; in test [2], 0.55%; in test [3] it was 37.6%; in test [4] it was 11.8%; in test [5], 3.4%; in test [6], 31.6%.
On to `O=C(CCc1ccccc1Cl)CC(=O)CC(O)(c1ccccc1)c1ccccc1`, for which the growth inhibition in test [1] is 68%; in test [2] it was 57.5%; in test [3], 70.5% (active); in test [4] it was 42.2%; in test [5] it was 39.4%; in test [6], 61.9%.
`CN(O)C(=O)Cc1ccccc1`: the growth inhibition is 3.5% in test [1]; 6.05% in test [2]; -0.1% in test [3]; 15.8% in test [4]; 13.9% in test [5]; 16.4% in test [6].
With `Nc1nc2c(nc(OCc3ccccc3)n2C2OC(CO)C(O)C2O)c(=O)[nH]1` (configuration not stated), the growth inhibition is 23.5% in test [1]; 10.8% in test [2]; 2.65% in test [3]; 8.95% in test [4]; 0.5% in test [5]; 16.1% in test [6].
`Cc1ccc(/C=N/NC(N)=O)cc1`: the growth inhibition is 25.6% in test [1]; 15.8% in test [2]; 12.3% in test [3]; 10.4% in test [4]; 17.2% in test [5]; -3.85% in test [6].
As to `OCC(O)COCCCCCCCCCCCCCC1C=CCC1` (configuration not stated), the growth inhibition in test [1] was -35.8%; in test [2] it was -43.5%; in test [3], -35%; in test [4], -4.3%; in test [5], -23.5%; in test [6], -30.7%.
On to `OC1c2ccccc2-c2ccc(N(Cc3ccccc3)Cc3ccccc3)cc21` (configuration not stated), for which the growth inhibition in test [1] was 6.95%; in test [2], 11.4%; in test [3] it was 3.75%; in test [4], 30.8%; in test [5], -9%; in test [6] it was 23.8%.
As for `CCCCC(C(=O)OCC)C(=O)OCC`, the growth inhibition in test [1] was 5.9%; in test [2], 4.45%; in test [3], -6.35%; in test [4], -53%; in test [5], -2.75%; in test [6] it was -3.2%.
Take `C=CCc1ccc(OC(=O)Nc2ccc(S(=O)(=O)NC3CCCCC3)cc2)c(OC)c1`: the growth inhibition in test [1] is 33.7%; in test [2], 8.85%; in test [3], 44.7%; in test [4], 33.1%; in test [5], 11.8%; in test [6], 44.4%.
As for `C[C@@H](Oc1ccc(Oc2cnc3ccc(Cl)cc3n2)cc1)C(=O)O`, the growth inhibition was 15.8% in test [1]; 5.4% in test [2]; 4.2% in test [3]; 37.8% in test [4]; 15.2% in test [5]; 3.95% in test [6].
Turning to `N#CCCN(c1ccc(C=Nc2ccccc2Cl)cc1)S(=O)(=O)c1ccccc1`, the growth inhibition is -18.1% in test [1]; -9.8% in test [2]; -13.7% in test [3]; 4.25% in test [4]; -6.5% in test [5]; 16.2% in test [6].
As for `O=c1[nH]cc(F)c(=S)[nH]1`, the growth inhibition was -9.85% in test [1]; -16.5% in test [2]; -5.9% in test [3]; -16.4% in test [4]; 6.2% in test [5]; -23.9% in test [6].
Turning to `Cn1c(=O)c2c(ncn2CCCCn2ccnc2[N+](=O)[O-])n(C)c1=O`, the growth inhibition is -30.1% in test [1]; -3.95% in test [2]; -14.9% in test [3]; 7.3% in test [4]; -1.25% in test [5]; -5.35% in test [6].
For `Nc1n[nH]c(CO)n1`, the growth inhibition in test [1] was 7.3%; in test [2], 4.05%; in test [3], -6.6%; in test [4], 9.65%; in test [5] it was -14.8%; in test [6], -7.1%.
Regarding `CCOC(=O)c1cnc(SC)nc1N`, the growth inhibition in test [1] was 9.25%; in test [2], -8.1%; in test [3], -7.9%; in test [4], -2.1%; in test [5] it was 8.95%; in test [6], -3.5%.
Consider `CCCCCCCCCCCCCCCC(=O)OCC1OC(n2ccc(N)nc2=O)C(O)C1O` (configuration not stated), for which the growth inhibition was -1.2% in test [1]; -10.3% in test [2]; 3.2% in test [3]; 8.2% in test [4]; 4.1% in test [5]; -2.8% in test [6].
Regarding `COC(=O)c1ccccc1NC(=O)C1CCCCC1=O` (configuration not stated), the growth inhibition in test [1] is 1.55%; in test [2] it was -1.2%; in test [3] it was -0.1%; in test [4], -21.5%; in test [5], 12.3%; in test [6], 0.6%.
Regarding `CCOC(=O)CNC(=O)C(Cc1ccccc1)NC(=O)OCc1ccccc1` (configuration not stated) (Cbz-[ξF]-Gly-OEt), the growth inhibition is -16.2% in test [1]; -19.1% in test [2]; 4.55% in test [3]; -4.75% in test [4]; -3.6% in test [5]; -9% in test [6].
